Source: PubChem BioAssay
Values joined by “and” are separate entries in the source; they are usually repeats but may differ in a detail not shown here. Equal entries are not always repeated. Active and inactive are the calls of the source.

Columns and labels:
[1] = system: PRMT1 (protein arginine N-methyltransferase 1); experiment: PRMT1 binders on small-molecule microarrays, primary screen, biochemical, small-molecule microarray, 635 nm fluorescence (AID 1088); conditions: small-molecule microarray binding, higher = more signal;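 note: binding of Prmt1 protein to compounds spotted on small-molecule microarray slides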
[2] = yeast growth modulation, basal conditions, primary screen, YJM789 clinical isolate, OD600, 24 h (AID 1089);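 note: growth of clinical yeast isolate S. cerevisiae YJM 789 seeded 1000 cells per well; test concentration not given here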; conditions: S. cerevisiae YJM789 growth, higher = more signal, called active from +8 up or from −8 down
[3] = fission yeast growth modulation, primary screen, strain 972, OD600, 24 h, no modulator (AID 1090);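 note: basal condition with compound alone and no growth modifier present; test concentration not given here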; conditions: S. pombe 972 growth, higher = more signal, called active from +8 up or from −8 down
[4] = S. cerevisiae growth modulation with rapamycin, primary screen, strain BY4716, OD600, 96 h (AID 1091); conditions: higher = more signal, called active from +8 up or from −8 down; note: test concentration not given here
[5] = biological target: Torsin-1A-interacting protein 2 (Homo sapiens) (UniProt Q8NFQ8); experiment: LULL1 binders on small-molecule microarray, primary screen, cell lysate, human LULL1 lysate, 635/667 nm fluorescence (AID 1092); conditions: hLULL1 lysate binding, 635 nm fluorescence, higher = more signal;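 note: probe is lysate of COS7 cells overexpressing human LULL1; score merges per-feature 667 nm fluorescence with signal-to-noise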
[6] = E. coli growth modulation, two-sided OD650, primary screen, E. coli filamentation project, strain DRC41, 24 h (AID 1093); conditions: OD650, 24 h, higher = more signal, called active from +8 up or from −8 down;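 note: MC1000 strain lacking acrAB efflux and sulA so SOS filamentation is blocked; test concentration not given here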
[7] = small-molecule microarray binders of probe aLefty2, primary screen, biochemical, biotinylated probe, 635/667 nm fluorescence (AID 1094); conditions: higher = more signal;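 note: score merges spot fluorescence near 667 nm with spot signal-to-noise ratio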
[8] = system: Noggin (protein binding on small-molecule microarray); experiment: Noggin binders on small-molecule microarray, primary screen, biochemical, 635/667 nm fluorescence (AID 1095); conditions: 635 nm fluorescence, higher = more signal;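 note: score merges 667 nm feature fluorescence with signal to noise over triplicate slides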
[9] = biological target: Neurogenic locus notch homolog protein 3 (Homo sapiens) (UniProt Q9UM47); experiment: NOTCH3 binders on small-molecule microarray, primary screen, biochemical, 635/667 nm fluorescence (AID 1096); conditions: NOTCH3 binding, 635 nm fluorescence, higher = more signal
[10] = small-molecule microarray binders of probe aEGFR, primary screen, biochemical, biotinylated probe, 635/667 nm fluorescence (AID 1097); conditions: higher = more signal;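 note: probe is a biotinylated anti-EGFR antibody binding compounds printed on slides; score combines fluorescence near 667 nm and signal to noise of each spot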
[11] = system: Plasmodium falciparum Sir2 (PF13_0152, Sir2A); experiment: pfSir2 binders on small-molecule microarrays, primary screen, biochemical, small-molecule microarray, 635 nm fluorescence (AID 1098); conditions: small-molecule microarray binding, fluorescence 635 nm; higher = more signal;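 note: score merges spot fluorescence intensity with its signal-to-noise ratio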
[12] = small-molecule microarray binders of probe aDKK1, primary screen, biochemical, biotinylated probe, 635/667 nm fluorescence (AID 1099); conditions: higher = more signal;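 note: score merges 667nm spot fluorescence with signal to noise across triplicate slides; reference of the scale not given here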
[13] = small-molecule microarray binders of probe aCHRDL2, primary screen, biochemical, biotinylated probe, 635/667 nm fluorescence (AID 1100); conditions: higher = more signal
[14] = splicing luciferase reporter signal modulators, primary screen, spliceosome inhibition project, cell-based, HEK293, splice +/- reporter (AID 1101); conditions: luminescence, 24 h, higher = more signal, called active from +8 up or from −8 down;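 note: HEK293 cells carrying a splicing-competent luciferase reporter gene; test concentration not given here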
[15] = biological target: Fibroblast growth factor 10 (Homo sapiens) (UniProt O15520); experiment: FGF10 binders on small-molecule microarrays, primary screen, biochemical, small-molecule microarray, 635 nm fluorescence (AID 1102); conditions: FGF10 binding, fluorescence 635 nm, higher = more signal
[16] = system: glycogen synthase kinase-3 (GSK3A per assay name; protocol says GSK3B); experiment: GSK3 binders on small-molecule microarrays, primary screen, biochemical, small-molecule microarray, 635 nm fluorescence, GSK3A (AID 1103); conditions: small-molecule microarray binding, fluorescence 635 nm; higher = more signal; note: the record names both GSK3A and GSK3B
[17] = biological target: Epidermal growth factor receptor (Homo sapiens) (UniProt P00533); experiment: EGFR binders on small-molecule microarrays, primary screen, biochemical, small-molecule microarray, 635 nm fluorescence (AID 1104); conditions: EGFR binding, higher = more signal;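 note: score merges 667 nm emission intensity with spot signal to noise over triplicate slides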
[18] = biological target: Follistatin-related protein 3 (Homo sapiens) (UniProt O95633); experiment: FSTL3 binders on small-molecule microarrays, primary screen, biochemical, small-molecule microarray, 635 nm fluorescence (AID 1105); conditions: FSTL3 binding, higher = more signal;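 note: score merges emission near 667 nm and signal to noise per printed spot across three slides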
[19] = biological target: Dickkopf-related protein 1 (Homo sapiens) (UniProt O94907); experiment: DKK1 binders on small-molecule microarrays, primary screen, biochemical, small-molecule microarray, 635 nm fluorescence scan (AID 1106); conditions: DKK1 binding, higher = more signal;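 note: score merges emission near 667 nm with signal to noise over three replicate slides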
[20] = system: Inhibin beta A chain (activin A); experiment: INHBA (activin A) binders on microarrays, primary screen, biochemical, small-molecule microarray, 635 nm fluorescence scan (AID 1107); conditions: small-molecule microarray binding, higher = more signal;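 note: mouse activin A protein probed at 4.33 µg/mL on printed slides; score merges bound-protein fluorescence near 667 nm with spot signal-to-noise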

Chain of Torsin-1A-interacting protein 2 (Homo sapiens) (Q8NFQ8 whole entry, looked up): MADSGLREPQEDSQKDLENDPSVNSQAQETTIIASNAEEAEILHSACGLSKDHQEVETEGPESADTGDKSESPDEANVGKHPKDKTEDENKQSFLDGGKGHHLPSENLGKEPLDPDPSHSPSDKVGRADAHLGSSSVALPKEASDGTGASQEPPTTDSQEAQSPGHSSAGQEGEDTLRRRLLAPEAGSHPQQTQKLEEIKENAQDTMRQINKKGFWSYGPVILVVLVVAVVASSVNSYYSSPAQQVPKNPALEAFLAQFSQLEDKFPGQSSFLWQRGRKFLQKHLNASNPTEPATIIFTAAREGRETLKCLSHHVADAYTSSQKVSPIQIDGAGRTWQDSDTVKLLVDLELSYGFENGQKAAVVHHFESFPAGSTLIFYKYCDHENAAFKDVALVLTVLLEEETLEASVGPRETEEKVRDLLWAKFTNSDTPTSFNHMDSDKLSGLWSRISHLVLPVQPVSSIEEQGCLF
Chain of Follistatin-related protein 3 (Homo sapiens) (O95633 whole entry, looked up): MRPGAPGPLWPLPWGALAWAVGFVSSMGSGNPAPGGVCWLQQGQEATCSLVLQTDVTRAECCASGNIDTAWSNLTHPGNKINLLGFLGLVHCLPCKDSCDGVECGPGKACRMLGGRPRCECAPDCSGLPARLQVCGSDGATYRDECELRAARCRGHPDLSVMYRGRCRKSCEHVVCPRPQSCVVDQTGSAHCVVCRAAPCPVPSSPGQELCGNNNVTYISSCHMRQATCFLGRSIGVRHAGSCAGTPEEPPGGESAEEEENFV
Chain of Neurogenic locus notch homolog protein 3 (Homo sapiens) (Q9UM47 whole entry, looked up): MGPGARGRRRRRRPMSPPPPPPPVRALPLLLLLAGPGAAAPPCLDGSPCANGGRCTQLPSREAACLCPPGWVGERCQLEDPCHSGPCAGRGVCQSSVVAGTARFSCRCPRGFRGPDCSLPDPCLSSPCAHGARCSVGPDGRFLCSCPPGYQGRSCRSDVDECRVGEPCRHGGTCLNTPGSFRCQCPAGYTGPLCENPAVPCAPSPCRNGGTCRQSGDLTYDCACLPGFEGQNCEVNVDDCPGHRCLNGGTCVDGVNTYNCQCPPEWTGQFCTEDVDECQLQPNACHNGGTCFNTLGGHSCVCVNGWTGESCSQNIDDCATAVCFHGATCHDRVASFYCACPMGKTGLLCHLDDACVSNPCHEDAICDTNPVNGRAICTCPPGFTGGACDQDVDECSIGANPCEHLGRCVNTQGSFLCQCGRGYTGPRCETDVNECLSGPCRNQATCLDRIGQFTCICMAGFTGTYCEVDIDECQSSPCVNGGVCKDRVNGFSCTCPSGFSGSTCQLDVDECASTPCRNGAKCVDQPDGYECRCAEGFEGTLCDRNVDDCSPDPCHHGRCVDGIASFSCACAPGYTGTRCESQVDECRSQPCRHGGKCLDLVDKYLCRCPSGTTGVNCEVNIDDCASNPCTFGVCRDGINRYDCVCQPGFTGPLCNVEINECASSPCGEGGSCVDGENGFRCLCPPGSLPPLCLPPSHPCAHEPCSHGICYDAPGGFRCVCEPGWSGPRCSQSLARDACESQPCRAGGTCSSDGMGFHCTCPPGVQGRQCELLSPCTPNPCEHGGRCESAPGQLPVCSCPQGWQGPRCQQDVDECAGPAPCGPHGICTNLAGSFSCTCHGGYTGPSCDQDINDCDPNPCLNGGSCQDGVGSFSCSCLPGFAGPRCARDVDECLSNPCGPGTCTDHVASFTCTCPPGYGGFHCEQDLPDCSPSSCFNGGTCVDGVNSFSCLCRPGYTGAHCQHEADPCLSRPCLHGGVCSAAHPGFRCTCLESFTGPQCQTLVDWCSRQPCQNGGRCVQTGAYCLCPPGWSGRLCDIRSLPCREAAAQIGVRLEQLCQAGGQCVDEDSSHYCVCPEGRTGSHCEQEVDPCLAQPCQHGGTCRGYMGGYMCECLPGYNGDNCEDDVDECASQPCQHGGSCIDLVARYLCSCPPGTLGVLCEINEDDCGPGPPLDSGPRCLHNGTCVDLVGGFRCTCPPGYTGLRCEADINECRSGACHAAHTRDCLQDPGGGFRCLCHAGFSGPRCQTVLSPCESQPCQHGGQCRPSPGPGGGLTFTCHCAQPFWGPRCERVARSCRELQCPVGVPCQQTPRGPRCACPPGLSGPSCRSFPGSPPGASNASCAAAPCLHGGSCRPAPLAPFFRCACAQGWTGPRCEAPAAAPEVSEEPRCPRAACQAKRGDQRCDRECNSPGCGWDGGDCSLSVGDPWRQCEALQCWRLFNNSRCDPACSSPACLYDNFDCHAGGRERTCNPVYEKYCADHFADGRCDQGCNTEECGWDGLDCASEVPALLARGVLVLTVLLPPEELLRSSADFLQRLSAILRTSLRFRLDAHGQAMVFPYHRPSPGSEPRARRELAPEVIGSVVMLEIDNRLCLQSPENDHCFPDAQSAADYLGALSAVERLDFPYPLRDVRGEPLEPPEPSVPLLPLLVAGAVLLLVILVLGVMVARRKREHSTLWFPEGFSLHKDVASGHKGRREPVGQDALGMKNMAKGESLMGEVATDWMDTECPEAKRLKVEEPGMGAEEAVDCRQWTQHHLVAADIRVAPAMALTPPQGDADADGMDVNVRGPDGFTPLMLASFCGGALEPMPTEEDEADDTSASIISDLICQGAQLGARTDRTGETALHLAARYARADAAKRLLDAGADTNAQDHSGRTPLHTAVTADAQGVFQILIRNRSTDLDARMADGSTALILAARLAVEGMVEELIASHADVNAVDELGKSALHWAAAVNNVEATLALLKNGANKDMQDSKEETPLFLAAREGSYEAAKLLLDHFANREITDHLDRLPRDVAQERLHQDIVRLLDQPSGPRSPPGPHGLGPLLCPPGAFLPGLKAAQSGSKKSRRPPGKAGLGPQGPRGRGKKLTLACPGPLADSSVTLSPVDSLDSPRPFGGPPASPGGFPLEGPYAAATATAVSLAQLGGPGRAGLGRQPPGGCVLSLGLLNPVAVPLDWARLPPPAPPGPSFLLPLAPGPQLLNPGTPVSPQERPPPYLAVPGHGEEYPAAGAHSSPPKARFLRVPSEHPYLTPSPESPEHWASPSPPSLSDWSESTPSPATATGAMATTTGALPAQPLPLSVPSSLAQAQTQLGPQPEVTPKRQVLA
Chain of Epidermal growth factor receptor (Homo sapiens) (P00533 whole entry, looked up): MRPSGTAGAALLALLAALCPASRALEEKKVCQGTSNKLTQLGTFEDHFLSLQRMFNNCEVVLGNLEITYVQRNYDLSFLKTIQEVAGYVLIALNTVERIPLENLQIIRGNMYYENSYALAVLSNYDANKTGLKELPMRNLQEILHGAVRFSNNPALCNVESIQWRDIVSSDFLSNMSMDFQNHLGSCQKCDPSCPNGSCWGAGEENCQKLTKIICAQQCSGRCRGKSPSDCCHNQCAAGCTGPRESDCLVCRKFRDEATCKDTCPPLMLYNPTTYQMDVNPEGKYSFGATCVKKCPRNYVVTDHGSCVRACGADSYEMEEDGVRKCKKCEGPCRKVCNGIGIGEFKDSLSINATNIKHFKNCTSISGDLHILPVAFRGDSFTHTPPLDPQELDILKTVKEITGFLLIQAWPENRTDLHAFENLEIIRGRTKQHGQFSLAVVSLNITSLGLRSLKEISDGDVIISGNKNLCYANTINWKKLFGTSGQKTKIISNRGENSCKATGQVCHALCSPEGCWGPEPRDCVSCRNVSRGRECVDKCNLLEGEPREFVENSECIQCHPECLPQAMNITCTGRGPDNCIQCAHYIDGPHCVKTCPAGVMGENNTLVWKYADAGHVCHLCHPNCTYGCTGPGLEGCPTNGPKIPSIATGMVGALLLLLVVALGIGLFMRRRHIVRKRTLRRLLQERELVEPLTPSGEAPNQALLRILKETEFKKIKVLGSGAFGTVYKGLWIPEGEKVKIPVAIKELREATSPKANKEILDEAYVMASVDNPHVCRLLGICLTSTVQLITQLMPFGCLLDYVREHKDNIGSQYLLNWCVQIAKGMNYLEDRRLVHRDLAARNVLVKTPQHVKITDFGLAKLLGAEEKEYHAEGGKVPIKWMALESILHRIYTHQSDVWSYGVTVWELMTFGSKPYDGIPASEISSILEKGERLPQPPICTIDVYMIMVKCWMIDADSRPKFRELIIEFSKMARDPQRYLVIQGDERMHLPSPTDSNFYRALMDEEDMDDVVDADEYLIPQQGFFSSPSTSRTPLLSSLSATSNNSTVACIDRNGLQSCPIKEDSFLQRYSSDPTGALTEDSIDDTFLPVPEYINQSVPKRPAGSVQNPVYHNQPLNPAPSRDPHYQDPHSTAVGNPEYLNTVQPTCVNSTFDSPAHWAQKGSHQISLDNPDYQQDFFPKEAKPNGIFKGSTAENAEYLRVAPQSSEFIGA
Chain of Dickkopf-related protein 1 (Homo sapiens) (O94907 whole entry, looked up): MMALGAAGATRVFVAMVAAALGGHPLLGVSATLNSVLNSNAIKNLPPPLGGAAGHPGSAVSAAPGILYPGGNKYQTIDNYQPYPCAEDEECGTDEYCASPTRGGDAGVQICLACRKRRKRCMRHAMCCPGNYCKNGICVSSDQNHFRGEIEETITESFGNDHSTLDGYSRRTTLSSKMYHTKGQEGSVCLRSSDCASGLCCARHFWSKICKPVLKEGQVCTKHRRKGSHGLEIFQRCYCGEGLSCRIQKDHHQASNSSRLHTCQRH
Chain of Fibroblast growth factor 10 (Homo sapiens) (O15520 whole entry, looked up): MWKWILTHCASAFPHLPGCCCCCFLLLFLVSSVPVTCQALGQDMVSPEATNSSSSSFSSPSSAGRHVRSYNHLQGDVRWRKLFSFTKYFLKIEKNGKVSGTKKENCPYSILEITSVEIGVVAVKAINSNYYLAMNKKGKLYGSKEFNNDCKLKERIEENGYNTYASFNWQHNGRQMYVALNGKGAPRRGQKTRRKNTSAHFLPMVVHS

Row | Structure (SMILES) | composite z-score [1] | z-score [2] | z-score [3] | z-score [4] | composite z-score [5] | z-score [6] | composite z-score [7] | composite z-score [8] | composite z-score [9] | composite z-score [10] | composite z-score [11] | composite z-score [12] | composite z-score [13] | z-score [14] | composite z-score [15] | composite z-score [16] | composite z-score [17] | composite z-score [18] | composite z-score [19] | composite z-score [20]
1 | CC(C)=NOC[C@@H](O)COCc1ccco1 | -0.697 | 0.848 (inactive) | 0.174 (inactive) | 0.746 (inactive) | -0.151 | 0.358 (inactive) | -0.122 | 0.301 | -1.45 | -0.147 | 1.21 | -0.254 | -0.0658 | 0.638 (inactive) | -0.341 | -1.15 | -0.298 | -0.628 | 0.421 | 0.912
2 | C=CCN(C(=O)C1N(c2ccc(CCO)cc2)C(=O)C2C(C(=O)O)C3C=CC21O3)c1ccc(OC)cc1 (stereo not given) | -0.133 and -0.497 | 0.156 (inactive) and -0.236 (inactive) | 0.332 (inactive) and -0.577 (inactive) | 0.131 (inactive) and -1.62 (inactive) | 0.0657 and -1.42 | 0.683 (inactive) and 2.67 (inactive) | -0.0641 and 0.0524 | -1.24 and -0.818 | 0.0568 and -1.8 | -0.302 and -0.367 | 1.07 and -0.0141 | -0.0654 and -0.638 | 0.581 and 0.683 | 0.119 (inactive) and -0.374 (inactive) | -0.0665 and -1.53 | -0.313 and -1.1 | -1.33 and -1.47 | -1.01 and -0.528 | -1.35 and -0.641 | -2.09 and -3.41
3 | CCOC(=O)NN=C1C[C@@H](O)[C@@H](O)[C@@H]2[C@@H]3C(=O)N(Cc4ccccc4)C(=O)[C@@H]3CC[C@@H]12 | 0.249 | 0.872 (inactive) | 0.117 (inactive) | 0.552 (inactive) | -0.572 | -1.68 (inactive) | -0.217 | 0.406 | 0.639 | -0.282 | 0.454 | -0.287 | -0.655 | 0.477 (inactive) | 0.118 | 0.304 | 0.542 | 0.59 | 0.355 | -0.208
4 | C=CCN(Cc1ccccc1)C(=O)C1N(C(C)(C)CO)C(=O)C2C(C(=O)O)C3C=CC21O3 (stereo not given) | -1.67 and -1.32 | -0.421 (inactive) and -0.475 (inactive) | -0.369 (inactive) and -0.243 (inactive) | -0.13 (inactive) and -0.429 (inactive) | -0.696 and -1.91 | -0.333 (inactive) and 1.73 (inactive) | -0.0563 and -0.136 | -2.68 and -1.76 | -1.46 and -1.43 | -0.25 and -0.242 | 0.107 and 0.29 | -0.135 and -0.486 | 0.708 and 0.849 | 0.0525 (inactive) and 0.382 (inactive) | -1.46 and -2 | -0.767 and -1.51 | -2.64 and -1.86 | -1.45 and -1.73 | -2.3 and -1.58 | -4.6 and -2.88
5 | CC(C)=CCCC(C)=CCON=C1C[C@@H](O)[C@@H](O)[C@@H]2[C@@H]3C(=O)N([C@@H](C)c4ccccc4)C(=O)[C@@H]3CC[C@H]12 | 1.13 | -1.23 (inactive) | -0.846 (inactive) | -0.989 (inactive) | 2.28 | -1.39 (inactive) | -0.0991 | 0.454 | 0.492 | -0.162 | 0.948 | -0.238 | -0.213 | -1.19 (inactive) | 0.739 | 0.692 | 0.525 | 0.718 | 0.645 | 1.15
6 | C=C[C@H](C)[C@@H](O)c1ccc(OCCO)cc1 | -0.269 and 0.62 | -0.766 (inactive) and 0.227 (inactive) | -0.467 (inactive) and -0.537 (inactive) | -0.647 (inactive) and 0.024 (inactive) | -0.982 and 0.448 | 0.158 (inactive) and -0.18 (inactive) | -0.184 and -0.0816 | -0.565 and -0.187 | -0.956 and -0.773 | -0.403 and -0.216 | 1.19 and -0.0088 | 0.892 and -0.0695 | 0.689 and 0.639 | -0.636 (inactive) and -0.215 (inactive) | -1.09 and -0.675 | -0.914 and -0.622 | -1.51 and -0.966 | -1.35 and -0.796 | -1.05 and -0.262 | -1.03 and -0.831
7 | COC(=O)C1=C(C)N(Cc2ccccc2)C2=C(C(C)=O)[C@H](c3ccccc3)[C@@](O)(C(=O)OC)C(=O)N2[C@@H]1c1ccccc1 | 1.09 and -0.374 | 0.0482 (inactive) and -3.34 (inactive) | -4.6 (inactive) and -4.09 (inactive) | -0.873 (inactive) and -2.14 (inactive) | 0.72 and -0.756 | -0.0134 (inactive) and -0.274 (inactive) | -0.0873 and -0.254 | 0.409 and 0.203 | 1.13 and -0.352 | 0.0729 and -0.118 | 0.765 and -0.399 | 0.156 and -0.547 | -0.535 and -0.652 | -0.694 (inactive) and -2.98 (inactive) | 0.686 and 0.158 | 0.845 and -0.533 | 0.365 and 0.197 | 0.796 and 0.145 | 0.591 and -0.0346 | 0.174 and 1.21
